These results are taken from PubChem BioAssay AID1835 (Johns Hopkins Ion Channel Center, 2009).

Molecules are shown by their SMILES. The whole screen tested about 2,400 compounds, of which about 750 (31%) were called active.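 The calls were made as follows: active = median signal gain over dofetilide-blocked control wells reaching their mean plus 3 SD, so readout 1 at least 0; inactive = the rest.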 The list shows a part of the results.

Chain of Voltage-gated inwardly rectifying potassium channel KCNH2 (Homo sapiens) (Q12809 whole entry, looked up): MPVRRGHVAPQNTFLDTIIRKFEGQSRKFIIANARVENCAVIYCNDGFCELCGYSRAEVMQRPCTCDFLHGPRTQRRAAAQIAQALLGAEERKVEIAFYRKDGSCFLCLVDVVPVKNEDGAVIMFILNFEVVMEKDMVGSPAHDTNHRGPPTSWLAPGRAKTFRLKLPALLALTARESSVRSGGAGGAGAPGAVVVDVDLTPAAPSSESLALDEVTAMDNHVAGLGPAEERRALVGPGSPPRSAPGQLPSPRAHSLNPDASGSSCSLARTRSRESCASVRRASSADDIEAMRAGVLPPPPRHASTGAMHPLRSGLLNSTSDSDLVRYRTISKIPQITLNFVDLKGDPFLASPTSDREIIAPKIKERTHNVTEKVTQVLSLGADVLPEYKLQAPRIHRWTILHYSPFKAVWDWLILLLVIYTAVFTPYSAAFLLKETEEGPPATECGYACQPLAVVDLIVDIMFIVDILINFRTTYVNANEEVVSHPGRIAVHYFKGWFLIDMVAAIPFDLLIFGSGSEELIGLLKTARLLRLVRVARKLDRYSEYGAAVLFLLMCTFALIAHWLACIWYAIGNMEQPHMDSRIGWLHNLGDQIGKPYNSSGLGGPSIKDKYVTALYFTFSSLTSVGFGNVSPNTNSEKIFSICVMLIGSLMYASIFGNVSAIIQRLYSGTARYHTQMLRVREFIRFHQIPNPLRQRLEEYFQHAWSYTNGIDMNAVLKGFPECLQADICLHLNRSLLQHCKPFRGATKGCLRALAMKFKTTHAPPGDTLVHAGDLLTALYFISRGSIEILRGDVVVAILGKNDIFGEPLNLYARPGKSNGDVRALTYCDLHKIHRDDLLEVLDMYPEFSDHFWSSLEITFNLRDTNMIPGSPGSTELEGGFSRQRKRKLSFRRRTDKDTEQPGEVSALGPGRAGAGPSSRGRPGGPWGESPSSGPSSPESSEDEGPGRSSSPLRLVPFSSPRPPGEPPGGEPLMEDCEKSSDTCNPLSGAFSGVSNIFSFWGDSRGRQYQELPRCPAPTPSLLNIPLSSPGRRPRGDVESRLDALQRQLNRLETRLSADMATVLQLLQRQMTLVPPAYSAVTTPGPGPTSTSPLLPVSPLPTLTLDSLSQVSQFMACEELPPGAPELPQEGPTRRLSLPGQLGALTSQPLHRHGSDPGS

The experiment addresses Voltage-gated inwardly rectifying potassium channel KCNH2 (Homo sapiens) (UniProt Q12809). The experiment is described as follows: modulators restoring hERG flux under dofetilide – cell-based, thallium flux, duplicate retest, dofetilide IC70, confirmation (AID 1835). The following applies: hERG cell line, FluxOR thallium flux, dofetilide-blocked; at 10 µM; stronger effect = higher value. (Block of hERG is tested as a sign of cardiac risk.)
On to `CCc1ccc(OCC(=O)Nc2ncn[nH]2)cc1`, for which the activity increase over dofetilide control, less the hit threshold is -29% (inactive).
The value for `CC(=O)c1cc(N2CCC(C(=O)O)CC2)ccc1[N+](=O)[O-]` was -22% (inactive); that for `CC(C)CC1C(C#N)=C(N)Oc2n[nH]c(-c3cccs3)c21` (centres undefined) was -16% (inactive).
The value for `O=C(NN1C(=O)C2C(c3ccccc3)C=CC(c3ccccc3)C2C1=O)c1ccncc1` (centres undefined) was -56% (inactive).
The figure for `CCC(Cc1ccccc1)n1c(=S)[nH]c2ccccc2c1=O` (centres undefined) is 4% (active); for `CCN(CC)S(=O)(=O)c1cc(OC)ccc1N=Nc1ccc(O)c2ncccc12` it is 27% (active); for `O=C(NC(=S)N1CCN(c2nc(-c3ccccc3)cs2)CC1)c1cncc(Br)c1` it is 12% (active).
Take `CCOCCOCN(C#N)c1nc(OC)nc(N(C)C)n1`: the activity increase over dofetilide control, less the hit threshold is -22% (inactive).
The figure for `O=C(NCc1cccs1)C1CC(c2ccc(F)cc2)=NO1` (centres undefined) is -24% (inactive).
On to `COc1ccc(C(=O)NNC(=O)C(=O)NC2CCCCC2)cc1`, for which the activity increase over dofetilide control, less the hit threshold is 5% (active).
The figure for `Cc1cc(C(=O)NP(=O)(N2CCOCC2)N2CCOCC2)c(C)n1-c1ccc(Br)cc1` is -13% (inactive).
With `Cc1cccc(/C=C/C(=O)c2cc(Br)ccc(=O)c2O)c1`, the activity increase over dofetilide control, less the hit threshold is -14% (inactive).
The value for `CN1C(=O)CSc2ccc(NC(=O)N3CCc4ccccc43)cc21` was -10% (inactive); that for `Cc1cc([N+](=O)[O-])ccc1-c1ccc(C2Nc3ccccc3C(=O)N2O)o1` (centres undefined) was 7% (active); that for `CC(C)CSC1=NSC2=NC(=O)/C(=C\c3ccccc3)C(=N)N12` was 32% (active).
The value for `CCCn1c(SCN2C(=O)c3ccccc3C2=O)nc2cc(Cl)ccc2c1=O` was 20% (active); that for `N=C1S/C(=C\c2ccco2)C(=O)N1c1nccs1` was -24% (inactive); that for `Cc1cc(S(=O)(=O)N2CCOCC2)ccc1OCC(=O)NCc1ccco1` was -7% (inactive).
The figure for `O=C(COc1ccccc1Cl)NC(=S)Nc1ccccc1N1CCCC1` is 15% (active); for `Cc1ccc2c(c1)c1c(n2CC(O)Cn2nc(C)c(Br)c2C)CCCC1` (centres undefined) it is -8% (inactive); for `CSc1nc(-c2ccco2)cc(C(F)(F)F)c1C#N` it is -17% (inactive).
On to `Cc1ccccc1C(=O)NNC(=O)C(=O)Nc1cccc(Cl)c1C`, for which the activity increase over dofetilide control, less the hit threshold is 27% (active).
The value for `Cc1cccc(NC(=S)c2nc3ccccc3s2)c1` was -12% (inactive); that for `O=C1c2ccccc2C(=O)N1Cc1cc(-c2ccccc2Cl)no1` was -7% (inactive); that for `O=C(N/C(=C/c1ccc2c(c1)OCO2)C(=O)N1CCOCC1)c1cccs1` was -18% (inactive).
The figure for `COC(=O)C1=C(C)NC2=C(C(=O)CCC2)C1c1ccc(-c2ccsc2C(=O)OC)o1` (centres undefined) is 26% (active); for `Cc1ccc(-c2nc3ccc(Cl)cc3c(=O)n2O)cc1` it is 78% (active).
The figure for `O=c1[nH]c(SCc2cccc(Cl)c2)nc2ccccc12` is -14% (inactive); for `O=C(Cn1nnc(-c2cccc(C(F)(F)F)c2)n1)N1CCCCCC1` it is -8% (inactive); for `Cn1c(=S)[nH]c2scc(-c3cccs3)c2c1=O` it is 60% (active).
For the molecule `Cc1ccc(C2c3c(-c4ccccc4O)n[nH]c3C(=O)N2Cc2ccncc2)cc1` (centres undefined), the activity increase over dofetilide control, less the hit threshold is -3% (inactive).
The figure for `Cc1ccc(C)c2sc(NC(=O)c3nc4ccccc4s3)nc12` is 35% (active).
On to `Cc1cc(C)nc(NS(=O)(=O)c2ccc(NC(=O)Cc3ccccc3)cc2)n1`, for which the activity increase over dofetilide control, less the hit threshold is -5% (inactive).
The figure for `CC(=O)n1nc(-c2ccncc2)nc1SCC(=O)Nc1cccc(Cl)c1` is -10% (inactive); for `CC1(C)Cc2c(sc(NC(=O)C(=O)N3CCCC3)c2C#N)CO1` it is -2% (inactive).
The figure for `COc1ccc(C2N=C(c3ccccc3)C(C)(C)N2O)cc1` (centres undefined) is -16% (inactive); for `Fc1ccc(NC(=S)Nc2nccs2)cc1` it is 0% (inactive); for `Cc1n[nH]c(C)c1CCNC(=O)C1CCC(=O)N(Cc2ccccc2F)C1` (centres undefined) it is -15% (inactive).
`O=C1CC(N2CCN(c3ccccc3Cl)CC2)C(=O)N1c1ccc(F)cc1` (centres undefined): the activity increase over dofetilide control, less the hit threshold was -10% (inactive).
The figure for `CC1(OC(=O)c2ccc(Cl)nc2)C(=O)C=C2C=C(c3ccc(C#N)cc3)OC=C2C1=O` (centres undefined) is -3% (inactive); for `O=C(NC(=S)N1CCCC(C(F)(F)F)C1)c1ccc(F)cc1` (centres undefined) it is 19% (active); for `C=C(C)C1CC=C(C)/C(=N/NC(=O)CCC(=O)Nc2ccccc2Cl)C1` (centres undefined) it is -17% (inactive).
For `CC(=O)c1c(N2CCN(Cc3ccccc3)CC2)[nH]c(-c2ccccc2)nc1=S`, the activity increase over dofetilide control, less the hit threshold is 15% (active).
For the molecule `CSc1nc2c(c(=O)[nH]1)C(c1ccccc1Cl)CC(=O)N2` (centres undefined), the activity increase over dofetilide control, less the hit threshold was 17% (active).
The value for `COc1ccc(CCN2C(=O)CSC2=S)cc1OC` was -16% (inactive); that for `CCC1(c2ccc(Cl)cc2)NC(=S)N(c2ccc(C)cc2)N1` (centres undefined) was 66% (active); that for `Cc1sc2nc[nH]c(=S)c2c1-c1ccccc1` was 36% (active).
As to `Nn1c(SCC(=O)Nc2ccc(OC(F)F)cc2)nnc1-c1ccco1`, the activity increase over dofetilide control, less the hit threshold is -12% (inactive).
The figure for `CCOc1ccc2nc(/N=C/c3nc(-c4ccccc4)oc3O)sc2c1` is 4% (active); for `Nc1nc2n(n1)C1(CCCCC1)C1=C(CCCC1)N2` it is -26% (inactive); for `COc1ccccc1NC(=S)NC(=O)c1ccc(-c2ccc(Cl)cc2)o1` it is 8% (active).
The figure for `CC1=NN(c2nc(-c3ccccc3)cs2)C(=O)C1N=Nc1ccccc1` (centres undefined) is -31% (inactive).
The figure for `COc1ccccc1C(=O)NCc1ccc2c(c1)OCO2` is -10% (inactive); for `Cc1ccc(OCCC(=O)OC(C)C(=O)NC2CC2)cc1` (centres undefined) it is -12% (inactive).
As for `Cc1nonc1CN(C)C(=O)c1ccc(OC2CCN(Cc3ccccn3)CC2)cc1`, the activity increase over dofetilide control, less the hit threshold was 3% (active).
The value for `O=C(CSc1nnc(-c2ccncc2)o1)c1cccc([N+](=O)[O-])c1` was -10% (inactive).
The figure for `CCOc1cc(Br)c(C(=O)O)cc1OC` is -17% (inactive).
In the case of `Cc1ccc(Cn2nnc3c(=O)n(CC(=O)N4CCCc5ccccc54)cnc32)cc1`, the activity increase over dofetilide control, less the hit threshold is 2% (active).
The value for `COc1ccc(C(=O)NC(=S)NCCO)cc1Br` was -17% (inactive); that for `COc1cc2c(cc1OC)CN(C(=O)c1ccc3nc[nH]c3c1)CC2` was -2% (inactive); that for `O=C(C1CCN(S(=O)(=O)c2cc(Cl)ccc2Cl)CC1)N1CCOCC1` was -16% (inactive).
For `Cc1ccc2[nH]c(=O)c(C(c3nnnn3C3CCCC3)N3CCCc4ccccc43)cc2c1` (centres undefined), the activity increase over dofetilide control, less the hit threshold was -4% (inactive).
`Cc1ccc(C2C(C#N)=C(N)OC3=C2C(=O)CC(C)(C)C3)s1` (centres undefined): the activity increase over dofetilide control, less the hit threshold is -4% (inactive).
With `COc1cc(OC)cc(C(=O)OCC(=O)N(C)c2ccccc2)c1`, the activity increase over dofetilide control, less the hit threshold is -9% (inactive).
With `COc1cc(/C=N/NC(=O)NC2CCCCC2)ccc1O`, the activity increase over dofetilide control, less the hit threshold was -20% (inactive).
The value for `Nc1ccc2oc(-c3ccccc3Cl)cc(=O)c2c1O` was -3% (inactive).
The figure for `Nn1c(SCC(=O)Nc2ccccc2F)nnc1C1CCCCC1` is -10% (inactive); for `O=C1N(CN2CCN(Cc3ccccc3)CC2)c2ccccc2C12OCCCO2` it is -4% (inactive); for `CCOc1ccc2nc(/N=C/c3c(C)[nH]n(-c4ccc(C)cc4)c3=O)sc2c1` it is 38% (active).
Consider `CC(/C=C1\SC(=S)N(c2ccc(C(=O)O)cc2)C1=O)=C\c1ccccc1`, for which the activity increase over dofetilide control, less the hit threshold was -15% (inactive).
The figure for `CCO/C=C1\N=C(c2ccc(F)cc2)OC1=O` is -5% (inactive); for `O=C(/C=C/Nc1ccccc1)C(F)(F)F` it is -14% (inactive); for `C/C(=N\O)C1CC(CC(=O)O)C1(C)C` (centres undefined) it is -13% (inactive).
The value for `O=C(NCc1cccs1)C1CCC(CNS(=O)(=O)c2cccs2)CC1` (centres undefined) was -16% (inactive).
The value for `CCOC(=O)Cn1cc(C=O)c2ccccc21` was -17% (inactive).
As for `C=CCn1c(=S)[nH]c2scc(-c3cccs3)c2c1=O`, the activity increase over dofetilide control, less the hit threshold was 90% (active).
The value for `Cc1nn(-c2ccccc2)c(N2CCCC2)c1/C=N/O` was -16% (inactive); that for `Cc1c(/C=C2\SC(=O)N(CC(=O)Nc3ccc4c(c3)OCO4)C2=O)c2ccccc2n1C` was -11% (inactive).
The value for `Cc1cccc(NC(=S)N/N=C2/CCCCc3ccccc32)c1` was -11% (inactive); that for `COc1cc(C2NC(=O)NC(O)(C(F)(F)F)C2C(C)=O)cc(OC)c1OC` (centres undefined) was -17% (inactive).
The value for `Cc1ccc(C(C#N)c2ccc3c(C(F)(F)F)cc(C(F)(F)F)nc3n2)cc1` (centres undefined) was 8% (active).
In the case of `COc1cc(NC(=O)CSc2ncnc3sc4c(c23)CCC(C)C4)c(C(=O)O)cc1OC` (centres undefined), the activity increase over dofetilide control, less the hit threshold is 94% (active).
For `O=C(CSCc1cnn(-c2ccccc2)c1-n1cccc1)NCc1cccnc1`, the activity increase over dofetilide control, less the hit threshold is -22% (inactive).
The value for `O=C(O)CC1S/C(=N/N=C/c2ccc(-c3ccccc3[N+](=O)[O-])o2)NC1=O` (centres undefined) was -22% (inactive); that for `O=C(Nc1ccc(Cl)c(Cl)c1)Nc1nnc(CSc2ccccc2)s1` was -10% (inactive).
Consider `COCCCn1c(=S)[nH]c2c(sc3ccccc32)c1=O`, for which the activity increase over dofetilide control, less the hit threshold was -3% (inactive).
Turning to `CC1CCc2c(sc(NS(=O)(=O)c3ccccc3)c2C(=O)OC(C)C)C1` (centres undefined), the activity increase over dofetilide control, less the hit threshold was 7% (active).
The value for `Cc1cc2c(cc(C(=O)OC(C(=O)NCc3ccco3)C(C)C)n2C)o1` (centres undefined) was 2% (active); that for `O=C(Nc1c[nH]c(=O)[nH]c1=O)c1ccc2c(c1)C(=O)N(c1cccc([N+](=O)[O-])c1)C2=O` was -10% (inactive).
`Cc1ccc(NC(=O)c2cc(NC(=O)/C=C\C(=O)O)ccc2N2CCCCC2)cc1`: the activity increase over dofetilide control, less the hit threshold is -11% (inactive).
The figure for `CC(=O)c1ccc(S(=O)(=O)NCc2ccc(C(=O)N(C)CC(=O)Nc3cccc(F)c3)cc2)cc1` is 2% (active); for `O=C(NC(=S)Nc1cc(C(F)(F)F)ccc1N1CCOCC1)c1ccco1` it is 10% (active).
For `O=C(NCc1cccnc1)c1ccc(NS(=O)(=O)c2ccc(F)cc2)cc1`, the activity increase over dofetilide control, less the hit threshold is -9% (inactive).
The value for `CCOC(=O)c1n[nH]n2c1nc(=S)c1ccccc12` was 46% (active); that for `COc1ccccc1C(=O)NNC(=S)NC(=O)c1sc2ccccc2c1Cl` was 43% (active); that for `O=c1c(Cc2ccccc2)c(O)nc2n1CCCS2` was -3% (inactive).
The figure for `CC1CCN(c2ccccc2NC(=S)NC(=O)c2ccco2)CC1` is -6% (inactive); for `O=C(Cn1c(=O)c2cccn2c2ccccc21)NCCc1ccc(Cl)cc1` it is -16% (inactive); for `Cc1ccc(CC23CN4CCN(CC(C4)C2O)C3)c(C)c1` (centres undefined) it is -14% (inactive).
The figure for `Cc1ccccc1C(=O)Nc1nc(=S)ss1` is 39% (active).
Turning to `CCCCCCCCCCn1c2c(c(=N)c3c1CCC3)CCC2`, the activity increase over dofetilide control, less the hit threshold was 49% (active).
The figure for `CCC(C)(C(=O)NC1CCCC1)N(Cc1ccco1)C(=O)c1ccccn1` (centres undefined) is -13% (inactive); for `CCOC(=O)c1c(NC(=O)/C=C/c2ccco2)sc(C)c1C` it is -14% (inactive); for `CC(C)CC(=O)Nc1ccc2c3c(cccc13)CC2` it is -3% (inactive).
